In ChEMBL document CHEMBL4513216, “Probing the Open Global Health Chemical Diversity Library for Multistage-Active Starting Points for Next-Generation Antimalarials” (ACS Infect Dis, 2020) one finds INHIBITION data, which are given here for 72 compounds.

Screen size: about 69,000 compounds; about 8,600 (12%) showed an effect of 50% or more. Only a selection was taken, and strong results are over-represented in it overall.

For the test, the system named is Plasmodium berghei. Nature of the test: Screen against P. berghei liver stage (PbLuc), transformed with Luciferase, at 10uM. The settings on record: tested at 10 uM. It is filed as functional, HepG2.
On to `CN1CCCN(C(=O)c2cc(-c3cc[nH]n3)n3ccccc23)CC1`, for which the INHIBITION is reported as 47.5%.
Under `Cc1nccc(C(=O)N2CCCC2c2c(C)nn(C)c2C)n1` (configuration not stated) stands 7.08%; under `COCCOc1ncccc1CNC(=O)N1CCOCC1`, 44.3%.
On to `CC(C)N(C)[C@@H]1CCN(Cc2nccs2)[C@H]1Cc1ccncc1`, for which the INHIBITION worked out at 24.6%.
With `O=C(NC1CCN(c2ccc(-c3ccccc3F)nn2)C1)C1CCC1` (configuration not stated), the INHIBITION was 60.8%.
Under `CC(C(N)=O)S(=O)(=O)Cc1cc(Cl)c2c(c1)OCO2` (configuration not stated) stands 16.7%; under `CCCC(=O)N1CC[C@@H]2[C@H](CC1)N(Cc1cccc(C)n1)CCS2(=O)=O`, 57.1%; under `CC(=O)NCCC(=O)NC(C)c1sc(-c2ccccc2F)nc1C` (configuration not stated), 29.3%.
Then `CCN(CC)S(=O)(=O)c1ccc(C(=O)NC(C)(C#N)C2CC2)cc1` (configuration not stated), with -5.1%; and `COc1cc(C(=O)NCCS(=O)(=O)N(C)C)c2ccccc2n1`, with 52.9%.
Then `CCC(O)CN1CCN(C(=O)c2sccc2C2CC2)CC1` (configuration not stated), with 19.5%; and `CN(Cc1ccco1)[C@@H]1CN(Cc2ccc(F)cc2)C[C@@H]2CCCO[C@@H]21`, with 31.8%; and `CCc1cnc(N2C[C@@H]3C[C@H](C(=O)N(C)C)[C@H](C2)O3)nc1`, with -46.9%.
With `CC1c2ncc(Cn3cncn3)n2CCN1C(=O)c1cscn1` (configuration not stated), the INHIBITION is recorded as -6.3%.
Under `Cc1nc(CN2CCC3(CCCN(Cc4ccoc4)C3)C2=O)cs1` (configuration not stated) stands -5.31%.
Under `CNc1nccnc1C1CN(Cc2ccc(OCC(=O)O)cc2)CCO1` (configuration not stated) stands 26.7%.
As for `CN1CC2(CCN(C(=O)c3ccc4nonc4c3)CC2)CC1=O`, the INHIBITION was found to be -6.01%.
With `CC(CNS(N)(=O)=O)c1ccc(F)c(F)c1` (configuration not stated), the INHIBITION is reported as 31.1%.
Then `O=C(NCCCF)N1CCC(n2ccc(C(F)(F)F)n2)CC1`, with 36.3%.
Under `OCCO[C@H]1C[C@@H](O)C12CCN(Cc1nc(C(F)(F)F)no1)CC2` stands -17.8%; under `CC(O)(CN1CCN(CCO)CC1)c1cccc(C(F)(F)F)c1` (configuration not stated), -14%.
For the compound `CCc1nc(N2CCCC(CCCOC)C2)c2cnn(C)c2n1` (configuration not stated), the INHIBITION is reported as 49.4%.
Then `Fc1cccc2ncnc(NCCCc3ccncc3)c12`, with 73%.
Then `CN1CCN(C(=O)NC2CC2)Cc2cccnc21`, with 0.547%.
Then `COc1ccc(CCN2CC(n3nc(C)cc3C)C2)cc1`, with -6.61%.
As to `CCn1ncc2c1C(COC)CN(Cc1cnn(C)c1)C2` (configuration not stated), the INHIBITION is 68.8%.
Then `CS(=O)(=O)NCCCN1CCCC1c1cccc(Br)c1` (configuration not stated), with -5.25%.
Under `c1ccc(COC[C@H]2CC[C@H]3[C@H](CCN3Cc3ccco3)O2)nc1` stands 51.3%; under `CN(Cc1cscn1)Cc1cc2c(cc1Br)OCO2`, 31.9%.
For `CN1CCOC(CNCC(=O)NCCc2ccc(F)cc2)C1` (configuration not stated), the INHIBITION was determined as -2.27%.
Then `Cc1cnc(CN(Cc2ccccc2)CC(O)c2cccs2)cn1` (configuration not stated), with -34.7%.
Under `c1nc(N2CCCC(Cn3cncn3)C2)c2ccsc2n1` (configuration not stated) stands -17.3%; under `Cc1nc(C(=O)N2CCCC2c2c(C)nn(C)c2Cl)ccc1C#N` (configuration not stated), 0.914%; under `CCCc1noc(C2CCCCN2C(=O)C2CCCC2)n1` (configuration not stated), -11.7%.
Then `CN1CCC(c2cccc(CCC(=O)NCC(N)=O)n2)CC1`, with -6.92%; and `COc1ccc2c(c1)OCC(Cc1cnc(N)c(C)c1)C2` (configuration not stated), with 55.9%; and `c1ccc(NCc2cn3c(n2)CN(Cc2cccs2)CC3)nc1`, with 26.5%.
As to `COc1ccc(NC(=O)N(C)Cc2ccco2)cn1`, the INHIBITION was 0.705%.
Under `COCCCN1CC2(CCN(C(=O)c3ccc(=O)n(C)c3)CC2)CC1=O` stands -14.7%; under `Cc1cc2nc(CN(C)c3ccc(Cl)cc3)cc(=O)n2o1`, 56%.
Under `O=C(c1cccs1)N1CCC2(C1)c1ccccc1S(=O)(=O)N2CC1CC1` (configuration not stated) stands 51.2%; under `Cc1ccc(-c2cc(C(=O)NCCCc3csc(N)n3)[nH]n2)s1`, 56.5%; under `Fc1ccc(CN2CCC(c3n[nH]c4ncccc34)CC2)cc1F`, 3.45%.
Under `Cc1cc(Br)ccc1C(=O)Nc1c(C(N)=O)n[nH]c1C` stands 3.87%; under `CCC1=NC2(CCC(C(=O)Nc3ccc(C)nc3)CC2)C(=O)N1C` (configuration not stated), 64.3%.
As to `O=c1n(Cc2ccc(C(F)(F)F)cc2)nc2ncccn12`, the INHIBITION is -80.9%.
`CCn1ncc(S(=O)(=O)N2CCCC3(CC=CNC3=O)C2)c1C` (configuration not stated): the INHIBITION stood at 46.2%.
For `O=C(CN1CCc2ccccc2C1)NCc1cc2n(n1)CCCNC2`, the INHIBITION turned out to be -16.8%.
In the case of `O=c1[nH]cnc2[nH]c(N3CCOCC3)nc12`, the INHIBITION is 31.8%.
Under `CC1(C(=O)N2CCOCC2)CN(Cc2cccnc2)CCO1` (configuration not stated) stands 2.71%; under `COc1ccc(C(=O)c2cnc(C(C)C)n2C)cc1`, 33.9%; under `O=C(CCc1nccs1)N1CCN(c2cccnn2)CC1`, 1.77%.
Under `Cc1nc(C)c(S(=O)(=O)NC(=O)c2ccoc2)s1` stands 64.4%; under `CCNc1c(NC(=O)NC(C)C)c(=O)oc2ccccc12`, 40.3%.
Under `Cc1ccc(C(=O)N2C[C@@H]3CN(c4ncccn4)C[C@@H]3C2)cn1` stands 76.4%; under `Cc1nc(O)c2nnn(C[C@H]3CCCN3C(=O)c3cccs3)c2n1`, 31.6%; under `CN1CC[C@]2(CN(Cc3nccs3)C[C@H]2c2ccccc2)C1=O`, -2.41%.
Turning to `CC(NCc1ccc(OCc2nccn2C)cc1)c1cccnc1` (configuration not stated), the INHIBITION came to -63.6%.
Then `COc1coc(C(=O)Nc2ccncc2)cc1=O`, with 14.3%.
Turning to `Cc1cnn(CC(=O)NCC2CCN(c3cc(Cl)ccc3C)C2)c1` (configuration not stated), the INHIBITION was -47.28%.
Under `CCc1cc(N2CCC(NCCc3nc(C)c(C)s3)CC2)nc(C)n1` stands 30.3%; under `O=C(NCCc1ccn(-c2ccccc2)n1)N1CCSCC1`, 62.9%.
Then `O=S(=O)(c1ccccc1)N1CCCN(CCCn2ccnc2)CC1`, with 37%.
Then `COc1ccc(CN2C[C@@H](OCc3csc(C)n3)[C@H]3COC[C@H]32)cc1`, with -21.5%; and `O=C1CCC2(CCC(NC3CCOCC3)CC2)N1Cc1ccccc1` (configuration not stated), with -47.9%; and `Cc1cccc(CN2C[C@@H]3COC[C@]3(CNC(=O)C3CC3)C2)c1`, with 35.8%.
As to `O=C(c1cnccn1)N1CCO[C@H]2[C@H](OCc3cccnc3)CC[C@@H]21`, the INHIBITION was 7.31%.
Under `CC(O)CNC(=O)CCc1nc2ncccc2[nH]1` (configuration not stated) stands 26.6%.
For the compound `Cn1ccnc1C(=O)N[C@@H]1CN(Cc2ccc(F)cc2)[C@@H]2CCCO[C@@H]21`, the INHIBITION is on record as 49.4%.
On to `OC(CNC1CCOCC1)c1cccc(OCc2ccccc2)c1` (configuration not stated), for which the INHIBITION turned out to be 46.1%.
Under `O=C(CCn1cncn1)NC1(c2cccc(Br)c2)CCC1` stands 33.5%; under `Cn1c2c(ccc1=O)CC(Nc1ncc(F)cn1)CC2` (configuration not stated), -89%.
